From PubChem BioAssay (NCI)
Compounds without any hit were thinned out: in the full panel of roughly 83,000, 20% have a hit.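 The endpoint reported here, percent growth, reads 100 for growth as untreated, 0 for no net growth and -100 for all cells dead.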 Unmarked numbers belong to inactive results. Calls of active or inactive are those of the source. The calls were made as follows: active = growth percent below 10; inactive = the rest.

Tests used:
Assay in all cases: NCI-60 one-dose screen, 48 h (100 = growth as untreated, 0 = no growth, -100 = all killed)
Conditions in all cases: 10 µM
NCI-H23 lung = test system: NCI-H23 lung
NCI-H226 lung = test system: NCI-H226 lung
NCI-H322M lung = test system: NCI-H322M lung
HOP-62 NSCLC = test system: HOP-62 NSCLC
NCI-H460 lung = test system: NCI-H460 lung
HOP-92 NSCLC = test system: HOP-92 NSCLC
NCI-H522 lung = test system: NCI-H522 lung
A549/ATCC NSCLC = test system: A549/ATCC NSCLC
786-0 renal = test system: 786-0 renal
COLO 205 colon = test system: COLO 205 colon

SMILES	growth (NCI-H23 lung)	growth (NCI-H226 lung)	growth (NCI-H322M lung)	growth (HOP-62 NSCLC)	growth (NCI-H460 lung)	growth (HOP-92 NSCLC)	growth (NCI-H522 lung)	growth (A549/ATCC NSCLC)	growth (786-0 renal)	growth (COLO 205 colon)
O=C(Nc1nc2ccccc2s1)c1ccc(Br)cc1	74%	67.4%	83.4%	101%	81.6%	100%	75.3%	84.9%	99.6%	107%
N#Cc1ccc(NC(=O)CSc2ccc(-c3ccc(Br)cc3)nn2)cc1	51.3%	44.8%	76.6%	88.6%	64.6%	70.2%	52%	64.7%	80.2%	112%
O=S(=O)(c1ccc(Cl)cc1)c1nc(-c2ccccc2)oc1S(=O)(=O)c1ccc(Cl)cc1	78.9%	87.5%	101%	91.3%	98%	85.7%	88.1%	94.2%	94.9%	102%
Cc1ccc(/C=C/C(=O)c2ccc(S(=O)(=O)NCCNc3nc(Nc4ccc(F)cc4)nc(N(C)C)n3)cc2)cc1	36.5%	-1.6% (active)	48.5%	56.2%	0.319% (active)	-18.2% (active)	71.3%	41.3%	-32% (active)	35.4%
C#CCNC(=O)[C@]12CCC(C)(C)C[C@H]1C1=CC[C@@H]3[C@@](C)(CCC#N)[C@H](C(=C)C)CC[C@@]3(C)[C@]1(C)CC2	58.2%	76.5%	77.1%	68.5%	66.9%	26.4%	64.5%	40.1%	74.6%	68%
C/C(=N\N=C\c1ccc(Cl)c([N+](=O)[O-])c1)c1ccc2c(c1)Nc1ccccc1S2	18.2%	-25.2% (active)	50%	47.5%	1.22% (active)	32.6%	33.2%	60.2%	52.1%	32.1%
O=c1oc2ccc(-c3ccc(F)cc3F)cc2c(=O)n1-c1ccc(F)cc1	-27.8% (active)	-6.57% (active)	1.43% (active)	-20.9% (active)	2.62% (active)	-23.8% (active)	-7.06% (active)	17.8%	8.17% (active)	83.2%
CC(=O)c1ccc(Nc2nc(SCCC(C)C)nc(-c3ccc(F)cc3)c2C#N)cc1	53.2%	5.36% (active)	41.4%	41.1%	11.4%	3.49% (active)	72.8%	18.8%	2.71% (active)	77.2%
O=C1N/C(=N\c2nccs2)S/C1=C\c1cccs1	38.1%	19.9%	45.2%	33.6%	14.7%	68%	21.2%	26.8%	43.2%	29%
Cc1cc2c(c(O)c1Br)-c1ncoc1C(=O)[C@]1(C)CC[C@H](C(C)C)[C@H]21	36.8%	38.5%	65.7%	38%	18.4%	35.4%	-20.6% (active)	16.5%	66.5%	-15.9% (active)
O=C(CSc1ccc(-c2ccc(Cl)cc2)nn1)Nc1ccc(Cl)c(C(F)(F)F)c1	73.6%	76.1%	89.1%	57.4%	98.6%	75.8%	55.1%	70.5%	80.6%	74.8%
O=C(Cn1nc(-c2ccccc2)ccc1=O)NNC(=S)NC1CCCCC1	105%	105%	99.6%	104%	136%	116%	104%	114%	105%	135%
Cc1nn(-c2ccccc2)c2ncn(CC(=O)N/N=C/c3c[nH]c4ccccc34)c(=O)c12	95.4%	93.1%	93.5%	95.6%	92.9%	80.5%	89%	85.4%	88%	109%
O=C(Nc1cccc(C(F)(F)F)c1)c1cncc(C#Cc2cnc3ccc(N4CCOCC4)nn23)c1	-58.7% (active)	-4.93% (active)	5.52% (active)	6.8% (active)	0.042% (active)	-48% (active)	-34.1% (active)	7.95% (active)	-22.9% (active)	-48% (active)
Cc1cccc(NC(=O)CSc2nc3ccc(F)cc3c(=O)n2-c2ccc(Cl)cc2)c1C	63%	21.5%	81.6%	26.5%	57.9%	26.9%	77%	72.5%	34.7%	94.7%
O=C(Cc1ccc2c(c1)CN(C1CCC(=O)NC1=O)C2=O)NCc1cccc2ccccc12 (stereo not given)	12.7%	1.96% (active)	-4.15% (active)	-23.1% (active)	45.7%	-28.3% (active)	-21.4% (active)	7.72% (active)	-23.6% (active)	-35.7% (active)
O=C(c1ccc(Cl)cc1)C1[C@H](c2ccc(Br)cc2)[C@@H](c2ccccc2)NC12C(=O)Nc1ccc(Br)cc12 (stereo not given in full)	-92.7% (active)	-90.5% (active)	-59.3% (active)	-80.3% (active)	-62.5% (active)	-72.7% (active)	-82% (active)	-51.5% (active)	-80.4% (active)	-88.2% (active)
COc1ccc2nc(Cl)c(-c3cc(-c4ccccc4)nc(=S)[nH]3)cc2c1	72.6%	80.2%	89.4%	75.7%	90.4%	54.1%	37%	93.6%	78%	72.6%
N#Cc1ccc(-c2nn(-c3ccc(C(=O)O)cc3)cc2CNc2cccc(Br)c2)cc1	10.6%	44.4%	85.5%	42%	37.8%	56.5%	73.4%	55.7%	45%	117%
CCN1CCN(Cc2ccc(NC(=O)c3cccc(-n4cc(-c5ccc(NC(C)=O)nc5)nn4)c3)cc2C(F)(F)F)CC1	93%	99.9%	125%	121%	100%	72.6%	74.7%	96.4%	58.5%	57.3%
COc1ccc(/C=C/C(=O)c2ccc(S(=O)(=O)NCCNc3nc(Nc4ccc(F)cc4)nc(N(C)C)n3)cc2)cc1	44.8%	21.7%	55.3%	51.2%	15.1%	-15.9% (active)	57.3%	50.1%	13.5%	49.2%
S=c1nc(-c2ccccc2)cc(-c2cc3ccccc3nc2Cl)[nH]1	78.5%	76.8%	98.5%	72.7%	90.4%	75.9%	57.8%	86.1%	90.5%	96.3%
COc1cc2c3c(n(CCCNC(C)C)c(=O)c2cc1OC)-c1nc2c(cc1C3=O)OCO2	16.5%	-32.2% (active)	60.3%	5.84% (active)	-74.2% (active)	66.5%	50.9%	-62.8% (active)	-78.3% (active)	-67.6% (active)
COc1ccc2[nH]cc(/C=N/Nc3ccc(Br)cn3)c2c1	36.6%	40%	43.8%	45.8%	16.2%	-24.5% (active)	38.5%	23%	-3.93% (active)	37.4%
N#Cc1c(NC(=O)c2cccc(C(F)(F)F)c2)sc2c1CCC(O)=C2	22.3%	54.7%	49.2%	55%	30.3%	11.2%	11.2%	35.7%	62.1%	90.2%
O=C(c1ccc(Cl)cc1)C1[C@H](c2ccc(Br)cc2)[C@@H](c2ccccc2)NC12C(=O)Nc1ccc(Cl)cc12 (stereo not given in full)	-83.6% (active)	-85.6% (active)	-28.6% (active)	-73.4% (active)	-63% (active)	-69.2% (active)	-79.5% (active)	-44% (active)	-68% (active)	-87.7% (active)
N#Cc1c(NC(=O)c2ccc(C(O)(C(F)(F)F)C(F)(F)F)cc2)sc2c1CCC(=O)C2	-81% (active)	-57.2% (active)	19.1%	-17% (active)	7.12% (active)	-55.7% (active)	-71.2% (active)	9.39% (active)	-47.7% (active)	-89.3% (active)
